Screening data deposited in PubChem by National Center for Advancing Translational Sciences (NCATS).
GLP-1R agonist: agonists of human GLP-1 receptor; 0.007% of 380,000 active; HEK293 GLP-1R CRE-luciferase, luminescence, 4-6 h; cells express a hypersensitive GLP-1R form; Potency, µM (series often up to 45.6 µM), actives largely listed as activators
TRHR agonist: activates the human TRH receptor | P34981 | TRHR cells, calcium flux fluo-8, FDSS agonist mode | activation, % at 2 µM | 0.18% of 360,000 active | AID 493084; in the data active means activation above about 30%
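TRHR-expressing cells, plated overnight in medium with 10% serum, were loaded with fluo-8 calcium dye at room temperature. After a 10 s baseline, library compound was pin-added and calcium release was recorded kinetically (ex 480/em 530) as agonist response.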
PTHR1 agonist: agonists of human PTHR1 parathyroid hormone receptor; 0.075% of 410,000 active; Potency, µM (series often up to 115 µM), hits mostly activators; HEK293 GP2 PTHR1 cells, GloSensor cAMP luminescence, 1 h; further: nearly all actives have a fitted effect of over 55% in size
Target sequence (Q03431 whole entry, looked up): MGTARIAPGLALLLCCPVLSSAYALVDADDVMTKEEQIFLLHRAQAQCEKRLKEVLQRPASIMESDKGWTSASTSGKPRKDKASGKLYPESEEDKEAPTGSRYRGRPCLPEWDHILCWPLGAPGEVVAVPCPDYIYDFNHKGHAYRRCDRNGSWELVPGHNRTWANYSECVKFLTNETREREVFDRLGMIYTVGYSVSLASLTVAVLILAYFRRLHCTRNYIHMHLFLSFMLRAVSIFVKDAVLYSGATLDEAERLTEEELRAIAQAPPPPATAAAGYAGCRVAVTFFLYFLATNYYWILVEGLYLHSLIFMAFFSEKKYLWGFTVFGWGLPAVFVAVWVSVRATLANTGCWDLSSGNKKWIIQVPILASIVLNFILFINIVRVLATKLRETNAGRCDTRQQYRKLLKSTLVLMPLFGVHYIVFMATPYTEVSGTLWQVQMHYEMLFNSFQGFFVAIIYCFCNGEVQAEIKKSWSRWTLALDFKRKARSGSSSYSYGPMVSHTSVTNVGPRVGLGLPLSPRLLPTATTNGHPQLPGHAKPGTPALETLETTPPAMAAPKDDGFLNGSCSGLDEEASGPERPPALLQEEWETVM
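HEK-293-derived GP2 cells expressing PTHR1 and a GloSensor cAMP reporter, 3,000/well, plated overnight, given luciferin plus IBMX (each 0.5 mM as added) for 1 h at 37 °C, then compound for 1 h at 37 °C. Luminescence was read after 15 min at room temperature.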
TRHR PAM: allosterically enhances the human TRH receptor; 0.66% of 360,000 active; P34981; enhancement, % at 2 µM; TRHR cells, fluo-8 calcium fluorescence, EC20 TRH enhancement; in the data active means enhancement above about 30%
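Enhancer read-out: after compound pinning and an initial kinetic agonist-mode read, an EC20 of TRH (10 nM final) was injected and fluo-8 calcium signal (Ex 480/Em 530) followed at 1 s/cycle for 100 cycles in TRHR-expressing cells.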
GLP1R cytotox: cytotoxicity in counter-screen for GLP-1R inverse agonists; HEK293 cAMP-luciferase reporter cells, luminescence, 24 h; Potency, µM (titrated, usually from 38.3 µM), actives largely listed as inhibitors; 0.13% of 410,000 active;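 further: loss of luciferase light is scored as toxicity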
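1536-well qHTS counterscreen of the MLSMR; 200 cells/uL, 12 h pre-incubation, 23 nL cpd, 24 h at 37 deg C 5% CO2, luciferase detection reagent, 12 min RT, luminescence. Inhibition = undesired.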
GLP-1R inv ag: GLP-1 receptor (human) inverse agonism | HEK293 GLP-1R CRE-luciferase, luminescence, 24 h; GLP-1R form is constitutively active | Potency, µM (top dose mostly 38.3 µM), most hits filed as inhibitors | 1.6% of 410,000 active | AID 624417; further: nearly all actives have a fitted effect of over 55% in size
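HEK293 cells stably co-expressing a cAMP-responsive luciferase reporter and constitutively active GLP-1R were seeded, incubated 12 h, then exposed to compounds for 24 h at 37 C. Luminescence was read 12 min after detection reagent; inverse agonists lower signal.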
Hits are given with their value; . = inactive; ? = inconclusive; / = not tested or not shown; ! = not active in a repeat. Sampled rows, rich in hits. Any-hit rate of the full collection: about 2.4%. Unless noted, the call rests on the fitted dose curve; in most records, active means well fitted curve in the direction sought with a large enough effect; inconclusive means small, poorly fitted or top-dose-only effect, or another doubt; inactive means no such curve, though single readings can be large; an effect the other way counts as inactive or inconclusive.

SMILES | GLP-1R agonist | TRHR agonist | PTHR1 agonist | TRHR PAM | GLP1R cytotox | GLP-1R inv ag
COC(=O)c1c(C)sc(-c2c(-c3cccc(Cl)c3)[nH]c3c2c(=O)[nH]c(=O)n3C)c1O | / | 36 | . | . | . | .
CCn1cc(CCCC(=O)NCc2cccc(OC)c2)c2ccccc21 | . | . | . | . | . | 10µM
O=C(N/N=C/c1c(O)n(-c2ccc(Cl)cn2)c(=O)c2ccccc12)C1CC1 | . | . | . | . | . | .
O=C(NNC(=O)c1ccccc1F)c1ccc(-c2ccccc2Cl)o1 | . | / | . | / | . | .
CN(C(=O)/C(N=Nc1cccc(C(F)(F)F)c1)=C(\O)C(F)(F)F)c1ccccc1 | . | . | . | . | ? | ?
N#Cc1cc(C(=O)c2ccccc2O)cn(-c2nccs2)c1=O | . | 292 | . | 30 | . | .
CNC(=O)c1ccc2c(c1)N=C(C)c1cc(C)ccc1S2 | . | . | . | . | . | ?
O=C(CCC1CCCN(C(=O)Cn2cnnn2)C1)NCc1ccccc1F (stereo not given) | . | . | . | . | . | .
CCCC(=NC(C)CC)C1=C(O)CC(c2ccccc2)CC1=O (stereo not given) | . | . | . | . | . | 10µM
C=C1C(=O)O[C@@H]2[C@@H]1CC/C(C)=C\CC[C@@]1(C)O[C@H]21 | . | / | / | / | / | /
Cc1ccc(S(=O)(=O)c2c(C)nn(C(C)(C)C)c2OC(=O)c2ccco2)cc1 | . | . | . | . | . | ?
Cc1nn(-c2ccccc2)c(C)c1C(=O)NNC(=O)C(F)(F)F | . | . | . | . | . | .
COc1cc(Cn2c(=O)sc3ccccc32)ccc1OCCC(C)C | / | . | . | . | . | 10µM
FC(F)(F)c1cc(Nc2ccccc2)nc(-c2ccccn2)n1 | . | . | . | . | ? | 3.55µM
C=CCN(CC=C)C(=O)c1ccccc1NC(=O)c1ccccc1C | . | . | . | . | . | .
Cc1ccnc(NC(=O)c2ccc(S(=O)(=O)N3CCCCCC3)cc2)c1 | . | . | . | . | . | 11µM
COc1ccc2nc(-c3ccccc3)cc(C(=O)OCC(=O)N3CCCCC3)c2c1 | . | . | . | . | . | ?
NC(=NCCc1c[nH]c2ccccc12)NS(=O)(=O)c1cc(F)ccc1F | . | . | . | . | . | .
CN1CCN(NC(=O)c2cn(-c3ccccc3)nc2-c2cccc(Br)c2)CC1 | . | . | . | . | ? | 3.2µM
Cc1nc2c(-c3ccc(F)cc3)cnn2c(N)c1-c1ccc(F)cc1 | . | . | . | . | . | 2µM
CCOc1ccc(Nc2nc(Cc3nnc(SCC(N)=O)o3)cs2)cc1 | . | . | . | . | . | .
O=C(O)C1Cc2ccccc2CN1C(=O)COc1ccc(Cl)cc1 (stereo not given) | . | . | . | . | . | .
O=C(Nc1ccc(Cl)c(Cl)c1)Nc1ccccc1C(=O)O | . | . | . | . | . | 5.6µM
Cc1ccc(CNC(=O)CCCn2c(=O)[nH]c3ccc(Br)cc3c2=O)cc1 | . | . | ? | . | . | .
COc1ccc(C(=S)N2CCCC2)cc1 | . | . | . | . | . | .
Cc1cccn2cc(CSc3nnc(Nc4ccc(C(C)C)cc4)s3)nc12 | . | . | . | . | . | 10µM
Cc1nc2ccccc2c2oc(C(=O)Nc3ccc(C(C)C)cc3)cc12 | . | . | . | . | . | 7.94µM
CCN=C1SC(C(=O)Nc2cccc(C(=O)O)c2)CC(=O)N1CC (stereo not given) | . | . | . | . | . | .
COc1cc2cc(CNc3ccccc3)c(=O)n(CC(=O)Nc3cc(C)cc(C)c3)c2cc1OC | . | 34 | . | . | . | .
